Bioassay records deposited in PubChem by National Center for Advancing Translational Sciences (NCATS).
This is a sample that favours compounds with a hit; in the whole collection about 1.8% have one here.
pAkt inh – Akt phosphorylation inhibition; 360,000 tested, 0.32% active; Neuro2A IGF-stimulated pAkt S473 HTRF, 20 min; active compounds read low; activity change, % for hits at 50 µM; in the data active = activity change below about -80%; inconclusive = mostly about -51% to -80%
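Neuro2A cells (4,500/well, DMEM with 0.5% FBS) were treated with compound at a single 50 µM final concentration, stimulated with 6 nM IGF for 20 min at 37 °C, and lysed. Phospho-Akt Ser473 was read by HTRF as 665/615 ratio ×10^4.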
Six1-Eya2 blk – Six1/Eya2 interaction inhibition. activity change, % (no concentration beside the values). Q15475+O00167. AlphaScreen GST-Six1/His-Eya2 binding, biochemical; active compounds read low. 360,000 tested, 0.56% active
Target sequence (O00167 whole entry, looked up): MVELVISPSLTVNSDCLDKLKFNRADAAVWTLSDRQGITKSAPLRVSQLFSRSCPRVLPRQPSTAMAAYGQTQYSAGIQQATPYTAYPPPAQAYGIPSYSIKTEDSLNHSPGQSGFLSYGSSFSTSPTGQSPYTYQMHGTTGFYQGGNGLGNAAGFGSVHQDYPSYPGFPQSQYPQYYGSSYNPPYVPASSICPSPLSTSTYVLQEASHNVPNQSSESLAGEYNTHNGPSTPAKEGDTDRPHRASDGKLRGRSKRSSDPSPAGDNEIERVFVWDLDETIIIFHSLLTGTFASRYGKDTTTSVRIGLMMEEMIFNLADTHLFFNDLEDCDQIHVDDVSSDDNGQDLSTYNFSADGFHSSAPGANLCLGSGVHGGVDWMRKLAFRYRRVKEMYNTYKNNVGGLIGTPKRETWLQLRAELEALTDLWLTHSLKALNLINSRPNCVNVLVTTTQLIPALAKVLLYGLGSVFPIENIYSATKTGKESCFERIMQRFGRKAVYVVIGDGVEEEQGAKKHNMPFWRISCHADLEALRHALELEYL
Target sequence (Q15475 whole entry, looked up): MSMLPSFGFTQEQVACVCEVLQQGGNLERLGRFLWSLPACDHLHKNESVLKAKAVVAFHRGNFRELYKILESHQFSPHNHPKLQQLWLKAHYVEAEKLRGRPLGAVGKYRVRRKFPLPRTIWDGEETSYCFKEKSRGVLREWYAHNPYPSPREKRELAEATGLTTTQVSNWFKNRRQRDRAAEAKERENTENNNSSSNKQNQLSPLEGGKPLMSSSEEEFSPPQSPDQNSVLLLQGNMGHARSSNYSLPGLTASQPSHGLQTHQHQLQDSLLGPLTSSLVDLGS
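AlphaScreen with GST-Six1 and His-Eya2 (5X mix: 250 nM and 500 nM), glutathione donor and nickel acceptor beads; buffer 50 mM Tris pH 8.0, 300 mM NaCl, 1 mM TCEP; 1 h at 37 C in the dark.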
CtBP-E1A blk – CtBP/E1A binding inhibition; AlphaScreen GST-E1A/His-CtBP binding, 1536-well; active compounds read low; 340,000 tested, 0.49% active; activity change, % (no concentration beside the values)
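GST-E1A and His-tagged CtBP (125 nM each as 5X stock) were preincubated with pin-transferred compound for 2 h at 37 °C in the dark, then glutathione donor and nickel acceptor beads were added for 1 h before AlphaScreen reading.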
PI5P4K alpha inh – PI5P4K alpha (human) kinase inhibition. PI5P4Kalpha enzyme, ADP-Glo luminescence, 60 min; active compounds read low. max response, %. 330,000 tested, 1.2% active. AID 652105; active = max response of -50% or lower; inconclusive = between -30% and -50%; inactive = -30% or higher; note: value at the top dose of about 77 µM
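Reactions run in 0.038 M HEPES pH 7.4, 0.28 mM EGTA, 0.1% CHAPS and 5% DMSO, with PI5P4Kalpha, substrate, compound and 5 microM ATP final, one hour at room temperature. Readout is ADP-Glo luminescence.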
PI4K2A block – blocks human PI4K2A kinase activity | Q9BTU6 | 420,000 tested, 0.13% active | purified PI4K2A, ADP-Glo luminescence, 1 h; active compounds read low | activity change, negative = inhibition, % at 76.9 µM | AID 1346378; in the data active = activity change below about -50%; inconclusive = mostly about -30% to -49%;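 note: -100% = wells without enzyme as full effect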
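ADP-Glo luminescence measured ADP generated by PI4K2A enzyme (4 ug/mL before mixing) with 1.2 mM PI substrate (pre-mix) and 300 microM ATP (pre-mix). Tris pH7.5 buffer with MgCl2, Triton X-100; 1 h reaction at ambient temperature.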
Starred values were filed as active, the others as inactive; i = inactive; ? = inconclusive; · = no result given. Cut-off read from the data, not from the text of the source, unless noted: active = activity change below about -65%; inconclusive = mostly about -30% to -63%; inactive = weaker than that. Unless noted, % is set by controls: 0 for no effect and ±100 for the full control effect.

SMILES	pAkt inh	Six1-Eya2 blk	CtBP-E1A blk	PI5P4K alpha inh	PI4K2A block
COc1ccc(C(=O)NCC(=O)OCC(=O)Nc2sccc2C#N)cc1OC	i	-7	·	-58*	-9
COc1cc(/C=C(/C#N)C(=O)Nc2ccccc2)ccc1OCc1ccc(C(=O)O)cc1	i	0	·	1	-1
O=C(N/N=C/c1coc2ccccc2c1=O)c1cc(Br)c(O)c(Br)c1	i	2	0	-70*	1
CCc1ccc(OCCOCC(O)CN(CCO)CCO)cc1 (configuration not stated)	i	13	20	16	-4
CCc1ccccc1NC(=O)CCS(=O)(=O)c1ccc2c(c1)CCCN2C(C)=O	i	0	0	-6	4
C(=C\c1nc2ccccc2[nH]1)/c1ccccc1	i	6	-6	·	-55*
O=S(=O)(Nc1nc(-c2sccc2Cl)cs1)c1cc(Cl)ccc1Cl	i	-4	1	-50*	-12
Cc1cc(=O)[nH]c(N/N=C/c2ccc(-c3ccc([N+](=O)[O-])cc3)o2)n1	i	-71*	-74*	0	3
CCOC(=O)C1CCN(C(=O)c2ccc(NC(=O)c3nsc4ccccc34)cc2)CC1	·	·	·	·	1
CC(OC(=O)CN(C)S(=O)(=O)c1ccc(Cl)cc1)C(=O)Nc1cccc(Cl)c1 (configuration not stated)	-98%*	21	0	21	-7
Cc1cccc(N=C2NC(=O)/C(=C/c3cccnc3)S2)c1	i	0	·	0	2
CCn1cc(Br)c(C(=O)Nc2ccc(F)c(Cl)c2)n1	i	5	10	-2	5
CCc1cc2cc(C)ccc2nc1SCC(=O)N1CCN(C(=O)c2ccco2)CC1	i	0	-9	-6	7
CCc1cc2c(-c3ccccc3)cc(=O)oc2cc1OC(C)C(C)=O (configuration not stated)	i	22	-6	10	0
COc1cccc(C(=O)N2CCN(C(=O)c3cccs3)CC2)c1OC	-112%*	2	3	0	-1
C/C(=N/OC(=O)c1ccc(C)cc1)c1cccs1	i	20	14	-25	-80*
Cc1ccc(-n2sc3cc(F)ccc3c2=O)c(C)c1	i	-5	-1	-87*	1
COc1ccc(OC)c(CNC(=O)C2CCN(S(=O)(=O)N3CCCCC3)CC2)c1	i	3	-15	6	-2
c1coc(-c2nnc3n2N=C(c2ccc4ccccc4c2)CS3)c1	·	·	·	·	-8
S=c1[nH]nc2ccccn12	i	0	1	-85*	1
O=C(COC(=O)C1COc2ccccc2O1)NC(=O)NC1CCCC1 (configuration not stated)	-98%*	-9	0	8	-7
N=c1c(C(=O)NCc2ccco2)cc2c(=O)n3ccccc3nc2n1CCc1ccccc1	i	-78*	-67*	-15	-8
O=C(Nc1ccc2c(c1)CCC2)c1ccc(Br)o1	-114%*	4	-3	9	-14
O=[N+]([O-])c1ccc(N/N=C/c2ccccc2)c(F)c1	i	12	20	17	-1
COC(=O)c1cccc(C(=O)N2CCCC(C(=O)c3ccccc3OC)C2)c1 (configuration not stated)	i	3	-5	-1	-3
COc1ccc(OC)c2[nH]c(C(=O)N/N=C/c3ccccc3O)cc12	i	-74*	·	-3	-1
O=C(O)COc1ccc(C=C2SC(=S)N(c3ccccc3)C2=O)cc1	i	-15	-92*	-19	-2
O=C(O)Cc1ccc2sc(-c3ccccc3)nc2c1	i	-2	6	-14	-67*
O=c1[nH]c(/C=C/c2cccc([N+](=O)[O-])c2)c([N+](=O)[O-])c(=O)[nH]1	i	-14	?	-67*	-12
CC1(C)CC(=O)C=C(Nc2ccc(O)c(C(=O)O)c2)C1	i	-1	-7	-94*	-10
